Sampled rows, rich in hits. Any-hit rate of the full collection: about 1.7%.
mIDH1 inhibitor: qHTS for Inhibitors of mutant isocitrate dehydrogenase 1 (IDH1): qHTS | Isocitrate dehydrogenase [NADP] cytoplasmic (Homo sapiens), O75874 | 390,000 compounds, 0.093% hits | IDH1-R132H enzyme, NADPH consumption, diaphorase/resazurin fluorescence | Potency, µM (top dose mostly 76.6 µM), inactives show at the top dose activity change, negative = inhibition, hits mostly inhibitors; note: potency is the fitted concentration of half-maximal effect; % is set by controls: 0 for no effect and ±100 for the full control effect; nearly all actives have a fitted effect of over 65% in size
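IDH1-R132H (0.5 ug/mL) preincubated 30 min with compound, then NADPH (0.016 mM) and alpha-KG (2 mM) added; 80 min at RT, pH 7.5. Remaining NADPH coupled via diaphorase/resazurin to fluorescence (540/590 nm); concentration-response curves normalized to no-enzyme control.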
GLP1R cytotox: qHTS of GLP-1 Receptor Inverse Agonists: Cytotox Screen | HEK293 cAMP-luciferase reporter cells, luminescence, 24 h | Potency, µM (doses to about 38.3 µM), inactives show at the top dose activity change, negative = inhibition, hits mostly inhibitors | 410,000 compounds, 0.13% hits;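 note: loss of luciferase light is scored as toxicity; potency is the fitted concentration of half-maximal effect; % is set by controls: 0 for no effect and ±100 for the full control effect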
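Seeding density was 200 cells/uL; after overnight-length (12 h) culture, 23 nL compounds went on for 24 h at 37 °C. Readout used a luciferase detection reagent, luminescence taken after 12 min at room temperature.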
GLP1R ag: qHTS of GLP-1 Receptor Agonists; Glucagon-like peptide 1 receptor (Homo sapiens), P43220; HEK293 GLP-1R CRE-luciferase, luminescence, 4-6 h; cells express a hypersensitive GLP-1R form; Potency, µM (series often up to 45.6 µM), for inactives: top-dose activation, usual class: activators; 380,000 compounds, 0.007% hits; AID 624172, 2012; note: potency is the fitted concentration of half-maximal effect; % of control where 0% means no effect
Target sequence (P43220 whole entry, looked up): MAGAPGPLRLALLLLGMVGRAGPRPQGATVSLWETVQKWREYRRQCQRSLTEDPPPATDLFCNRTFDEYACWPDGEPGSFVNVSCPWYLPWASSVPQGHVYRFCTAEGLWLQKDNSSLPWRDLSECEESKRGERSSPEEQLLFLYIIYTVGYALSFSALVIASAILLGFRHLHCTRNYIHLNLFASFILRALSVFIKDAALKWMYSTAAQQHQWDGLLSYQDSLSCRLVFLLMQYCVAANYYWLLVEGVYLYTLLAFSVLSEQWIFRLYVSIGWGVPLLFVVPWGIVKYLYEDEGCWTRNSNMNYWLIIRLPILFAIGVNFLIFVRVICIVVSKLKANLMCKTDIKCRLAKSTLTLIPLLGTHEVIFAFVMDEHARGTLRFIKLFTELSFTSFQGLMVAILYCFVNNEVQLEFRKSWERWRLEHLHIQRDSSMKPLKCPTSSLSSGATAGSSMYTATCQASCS
GLP1R inv ag: qHTS of GLP-1 Receptor Inverse Agonists (Inhibition Mode) | Glucagon-like peptide 1 receptor (Homo sapiens), P43220 | HEK293 GLP-1R CRE-luciferase, luminescence, 24 h; GLP-1R form is constitutively active | Potency, µM (highest dose often 38.3 µM), for the others: at the highest dose activity change, negative = inhibition, actives largely listed as inhibitors | 410,000 compounds, 1.6% hits | AID 624417, 2012; note: potency is the fitted concentration of half-maximal effect; % is set by controls: 0 for no effect and ±100 for the full control effect; nearly all actives have a fitted effect of over 55% in size
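qHTS in 1536-well format: reporter HEK293 cells expressing constitutive GLP-1R activity in DMEM + 10% Nu serum, 24 hr with compounds at 37 deg C, luminescence read after 12 min with detection reagent.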
LDHA block: qHTS assay for inhibitors of human lactate dehydrogenase. 480,000 compounds, 0.15% hits. activity change, % (values are at about 110 or 230 µM). purified LDHA, NADH/diaphorase-resazurin fluorescence; hits give low values; in the data active = activity change below about -30%; inconclusive = mostly about -25% to -30%;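 note: plate controls were DMSO wells for no effect and wells without enzyme for full effect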
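Resorufin fluorescence (ex540/em590), read at 0 and 20 min after diaphorase/resazurin addition, reports the NADH left after a 5 min room-temperature reaction of 2 nM human LDH5 with 0.06 mM NADH and 0.2 mM pyruvate.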
PTHR1 agonist: qHTS for PTHR1 Agonists: Primary Screen; Parathyroid hormone/parathyroid hormone-related peptide receptor (Homo sapiens), Q03431; HEK293 GP2 PTHR1 cells, GloSensor cAMP luminescence, 1 h; Potency, µM (titrated, usually from 115 µM), inactives show at the top dose activation, actives largely listed as activators; 410,000 compounds, 0.075% hits; AID 743266, 2014; note: potency is the fitted concentration of half-maximal effect; nearly all actives have a fitted effect of over 55% in size
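HEK-293-derived GP2 cells expressing PTHR1 and a GloSensor cAMP reporter, 3,000/well, plated overnight, given luciferin plus IBMX (each 0.5 mM as added) for 1 h at 37 °C, then compound for 1 h at 37 °C. Luminescence was read after 15 min at room temperature.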
* hit, by the source's call; i = inactive; ? = inconclusive; . = no result shown; [ ] = another dose, or the depositor's remark. Unless noted, calls come from the whole dose curve; as a rule, active = well fitted curve in the direction sought with a large enough effect; inconclusive = small, poorly fitted or top-dose-only effect, or another doubt; inactive = no such curve, though single readings can be large; an effect the other way counts as inactive or inconclusive.

SMILES | mIDH1 inhibitor | GLP1R cytotox | GLP1R ag | GLP1R inv ag | LDHA block | PTHR1 agonist
Cc1ccc(C(=O)c2ccccc2)cc1C | . | . | . | . | 9 | .
C=CCNc1oc(/C=C/c2ccc(OC)c(OC)c2)nc1C#N | . | . | . | . | 7 | .
O=C(c1ccc(F)c(F)c1)N1CCN(Cc2nnnn2C2CC2)CC1 | . | . | . | . | -14 | .
Cc1nc2ccccc2c(N)c1C(=O)/C=C/c1ccccc1 | -11% | ? | -3% | 10µM* | -5 | -96%
Cc1ccc(Cl)cc1NC(=O)CSCc1cnn(-c2ccccc2)c1-n1cccc1 | . | -11% | . | 10µM* | 1 | i
Oc1ccc(-c2nc3ccccn3c2Nc2ccc3c(c2)OCCO3)cc1 | 12% | -4% | . | -9% | 6 | -25%
COc1ccc(CN2CCN(Cc3ccco3)CC2)cc1OC | 12% | 4% | 0% | 10% | -34* | i
Cc1cc(C(=O)NNc2cc(Cl)ccc2Cl)no1 | 1% | 4% | -6% | ? | 4 | -11%
CN1CCN(C(=O)c2ccc(CNC(=O)c3cc(=O)[nH]c4ccccc34)cc2)CC1 | . | . | . | . | 4 | .
COc1cccc(OC)c1C(=O)Nc1ccc(-c2nc3ccc(C)cc3o2)cc1 | . | . | . | . | 0 | .
O=C(NC1CCCCC1)C(c1ccccc1)N(Cc1ccco1)C(=O)c1csnn1 (stereo unspecified) | -4% | -10% | 8% | -22% | -3 | -10%
CC(C)CCC(O)(c1ccccc1)C(CN1CCOCC1)c1ccccc1 (stereo unspecified) | -2% | -23% | -1% | ? | -2 | -23%
CC(=O)NNC(=O)c1[nH]c2ccc(Br)cc2c1-c1ccccc1 | 6% | 0% | -4% | 10µM* | -1 | i
Cc1cc(C(=O)COC(=O)Cc2n[nH]c(=O)c3ccccc23)c(C)n1-c1cccc(C(F)(F)F)c1 | -1% | -20% | -1% | 7.1µM* | 1 | -24%
Cc1ccc2nc(-c3ccc(N4CCOCC4)cc3)c(Nc3ccccc3C)n2c1 | -6% | -20% | . | ? | 1 | i
CNC(=O)c1c(O)c2cccc3c2n(c1=O)CCC3 | 1% | ? | 4% | 1.8µM* | 10 | i
O=C(CCc1cccnc1)Nc1ccccc1 | . | . | . | . | 6 | .
CCOC(=O)c1c2c(n(Cc3ccccc3)c1C)C(=O)C(=O)c1ccccc1-2 | 4% | 5µM* | -22% | ? | 29 | -28%
COc1ccccc1C(=O)Nc1ccc2oc(C)nc2c1 | . | . | . | . | 0 | .
CCOC(=O)C1=CN(Cc2cccc(F)c2)S(=O)(=O)NC1c1ccc(Br)cc1F (stereo unspecified) | -4% | 1% | 1% | 10µM* | 0 | -29%
CC1=C(O[Si](C)(C)C)CC2C(=O)OC(=O)C2C1c1ccccc1 (stereo unspecified) | . | . | . | . | 0 | .
CCOC(=O)c1cc2c(=Cc3ccc(N(C)C)cc3)c3ccccc3n2[n+]1C | -7% | -20% | 1% | ? | 39 | -93%
CCC[C@H]1CN(c2ccc(Br)cc2)C(=O)[C@@H]1CC(=O)Nc1ccccc1 | 0% | -4% | 0% | 11µM* | 0 | i
OCCn1c(-c2ccc3c(c2)OCO3)csc1=Nc1ccccc1 | 8% | -29% | -2% | 3.5µM* | -1 | -29%
COc1ccc(-c2[nH]c(-c3ccc4c(c3)OCO4)nc2-c2ccccc2)cc1 | 8% | ? | -10% | 1.8µM* | 5 | -38%
SMILES | mIDH1 inhibitor | GLP1R cytotox | GLP1R ag | GLP1R inv ag | LDHA block | PTHR1 agonist
CN(C)S(=O)(=O)c1cccc(NC(=O)COC(=O)c2cc(-c3cccc(Br)c3)nc3ccccc23)c1 | -2% | -9% | -25% | 10µM* | -9 | i
CCc1ccccc1Nc1nn2c(=O)c3ccc(C(=O)NC(C)c4ccccc4)cc3nc2s1 (stereo unspecified) | -8% | -30% | 9% | 5.6µM* | -6 | -2%
COc1ccc(/C=N/Nc2cc(C)nc(-n3nc(C)cc3C)n2)c(OC)c1 | -5% | ? | -7% | 1.3µM* | 5 | -41%
COc1ccccc1C(=O)NC1CCCCCCC1 | 8% | -7% | 16% | 7.1µM* | 2 | -12%
O=C(NCc1ccco1)c1cc2cc(Cl)ccc2[nH]1 | . | . | . | . | -7 | .
Cc1ccccc1S(=O)(=O)Cc1ccc(C(=O)N2CCN(c3cccc(C)c3C)CC2)o1 | 7% | ? | -18% | 4.5µM* | -2 | -29%[57.5 µM]
COc1ccc2c(C)cc(SCC(=O)NCC3CCCCC3)nc2c1 | . | . | . | . | 4 | .
CCOC(=O)N1CCN(C(=O)c2ccc3[nH]c(C)c(C)c3c2)CC1 | 0% | -15% | 10% | 18% | 0 | -34%
O=C(O)c1ccccc1SCc1ccc(Cl)cc1 | . | . | . | . | -5 | .
O=C1CC(=O)OC(c2ccc([N+](=O)[O-])cc2)O1 | -4% | 5µM* | -14% | ? | 0 | -94%
CCN(c1ccccc1)S(=O)(=O)c1ccc(N2CCN(c3ccc(OC)cc3)CC2)nc1 | -1% | 2% | 2% | -10% | -4 | -15%
CC(=O)N1N=C2c3ccccc3CCC2C1c1ccc(F)cc1 (stereo unspecified) | 8% | 10% | 15% | ? | 0 | i
c1ccc2oc(C3=NNC(=NC4CC4)SC3)cc2c1 | ? | ? | 11% | 8.9µM* | 1 | -39%
CCC(C)Sc1cc(-c2nc3ccc(C)cn3c2NCc2ccccc2)ccc1OC (stereo unspecified) | 16% | -18% | -6% | ? | 2 | -9%
COc1ccc(CN2CCN(Cc3ccc(C)cc3)CC2)c(OC)c1 | 6% | 10% | 1% | ? | -20 | i
CC(C(=O)Nc1ccc2c(c1)OCO2)N1CCN(C)CC1 (stereo unspecified) | -2% | -12% | -1% | 19% | ? | -4%
Cc1ccc(Cn2c(C3CCCN3c3nc(-c4cc(Cl)c(N)c(Cl)c4)cs3)nc3cc(C(=O)NCCCO)ccc32)cc1 (stereo unspecified) | 2% | 0% | -3% | 1% | 1 | -13%
Cc1ccc(CN2CCN(c3nc4c(c(=O)[nH]c(=O)n4C)n3C/C=C/c3ccccc3)CC2)cc1 | . | . | . | . | -10 | .
CCNC(=S)N1N=C2c3ccccc3CCC2C1c1ccc(F)cc1 (stereo unspecified) | 7% | ? | -18% | 3.5µM* | -3 | -14%
COc1cc(CNCc2ccc(SC)cc2)cc(OC)c1 | -1% | -1% | 10% | -28% | -31* | -11%
CCN(CC)C(=O)c1sc2c(c1C)c(=O)n(CCc1ccccc1)c(=O)n2Cc1ccc(F)cc1Cl | -29% | -5% | . | 6% | 2 | 7%
